Test results: PubChem BioAssay (NCI)
About 83,000 compounds went through this panel and 20% of them were active in at least one assay; those are over-represented in the sample as a whole.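 Values shown are percent growth following 48 h exposure of cells in 96-well plates to a single concentration of compound; below 10 was considered active.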 Active and inactive are the calls of the source.

Columns and labels:
Assay in all cases: NCI-60 one-dose screen, 48 h (100 = growth as untreated, 0 = no growth, -100 = all killed)
Details in all cases: 10 µM
SK-MEL-2 melanoma = tested on: SK-MEL-2 melanoma
EKVX NSCLC = tested on: EKVX NSCLC
SN12C renal = tested on: SN12C renal
UO-31 renal = tested on: UO-31 renal
TK-10 renal = tested on: TK-10 renal
ACHN renal = tested on: ACHN renal
CAKI-1 renal = tested on: CAKI-1 renal
A498 renal = tested on: A498 renal
CCRF-CEM leukemia = tested on: CCRF-CEM leukemia
MOLT-4 leukemia = tested on: MOLT-4 leukemia
SR leukemia = tested on: SR leukemia
OVCAR-8 ovarian = tested on: OVCAR-8 ovarian
OVCAR-5 ovarian = tested on: OVCAR-5 ovarian
OVCAR-4 ovarian = tested on: OVCAR-4 ovarian
SK-OV-3 ovarian = tested on: SK-OV-3 ovarian
IGROV1 ovarian = tested on: IGROV1 ovarian
OVCAR-3 ovarian = tested on: OVCAR-3 ovarian
HS 578T breast = tested on: HS 578T breast
NCI/ADR-RES ovarian = tested on: NCI/ADR-RES ovarian
RPMI-8226 leukemia = tested on: RPMI-8226 leukemia

Measured: growth

COc1cc(/C=C/C(=O)c2ccc(NC(=O)CN3C(=O)NC(C)(c4ccccc4)C3=O)cc2)cc(OC)c1OC (stereo not drawn)
inactive: SK-MEL-2 melanoma 86% | EKVX NSCLC 73.2% | SN12C renal 10.7% | UO-31 renal 73.9% | TK-10 renal 98.6% | ACHN renal 56% | CAKI-1 renal 75.3% | A498 renal 132% | OVCAR-8 ovarian 10.4% | OVCAR-5 ovarian 34.6% | OVCAR-4 ovarian 32.9% | SK-OV-3 ovarian 112% | IGROV1 ovarian 26.7% | HS 578T breast 39.3% | NCI/ADR-RES ovarian 102%
active: CCRF-CEM leukemia 7.14% | MOLT-4 leukemia 1.84% | SR leukemia 5.93% | OVCAR-3 ovarian -6.99%

COc1ccc(NC(=O)CSc2nnc(-c3ccc4nc(-c5ccc(Cl)cc5)[nH]c4c3)o2)cc1
active: OVCAR-4 ovarian -2.09%
inactive: SK-MEL-2 melanoma 107% | EKVX NSCLC 98.8% | SN12C renal 29.1% | UO-31 renal 63.9% | TK-10 renal 121% | ACHN renal 63.8% | CAKI-1 renal 83.6% | A498 renal 132% | CCRF-CEM leukemia 67.5% | MOLT-4 leukemia 30.4% | SR leukemia 43.5% | RPMI-8226 leukemia 56.5% | OVCAR-5 ovarian 79.9% | SK-OV-3 ovarian 101% | IGROV1 ovarian 78.4% | OVCAR-3 ovarian 55.3% | HS 578T breast 35.2% | NCI/ADR-RES ovarian 81.3%

O=c1c2ccccc2nc(COc2ccccc2)n1/N=C/c1ccc(N2CCCC2)cc1
inactive: SK-MEL-2 melanoma 104% | EKVX NSCLC 88% | SN12C renal 88.7% | UO-31 renal 69.8% | TK-10 renal 99.5% | ACHN renal 92.3% | CAKI-1 renal 91.5% | A498 renal 109% | CCRF-CEM leukemia 78.2% | MOLT-4 leukemia 78.1% | SR leukemia 73.9% | OVCAR-8 ovarian 99% | OVCAR-5 ovarian 96.6% | OVCAR-4 ovarian 81.8% | SK-OV-3 ovarian 113% | IGROV1 ovarian 97.2% | OVCAR-3 ovarian 105% | HS 578T breast 94.8% | NCI/ADR-RES ovarian 94.3%

CCCn1c(=O)c2[nH]c(-c3ccc(OCc4nc5ccc(C)cc5[nH]4)cc3)nc2n(CCC)c1=O
inactive: SK-MEL-2 melanoma 52.1% | CCRF-CEM leukemia 46.8% | MOLT-4 leukemia 15.2% | SR leukemia 11.6% | RPMI-8226 leukemia 29.3% | OVCAR-5 ovarian 40.6% | IGROV1 ovarian 37% | OVCAR-3 ovarian 18.2% | NCI/ADR-RES ovarian 31.7%
active: EKVX NSCLC 9.33% | SN12C renal -5.67% | UO-31 renal -91% | TK-10 renal -51.8% | ACHN renal -88.2% | CAKI-1 renal 6.1% | A498 renal -79.8% | OVCAR-4 ovarian 0.252% | SK-OV-3 ovarian 4.62% | HS 578T breast -12.4%

O/N=C(\CSc1nnc(-c2c[nH]c3ccccc23)n1-c1ccccc1)c1ccc(Br)cc1
active: SK-MEL-2 melanoma -66.3% | EKVX NSCLC -63.3% | SN12C renal -77.2% | UO-31 renal 3.58% | TK-10 renal -82.8% | ACHN renal -83.5% | CAKI-1 renal -94.3% | CCRF-CEM leukemia -6.14% | MOLT-4 leukemia -19.2% | SR leukemia 1.29% | RPMI-8226 leukemia -13.1% | OVCAR-5 ovarian -82.5% | OVCAR-4 ovarian -83.4% | SK-OV-3 ovarian -50.2% | IGROV1 ovarian -65.4% | OVCAR-3 ovarian 0.699% | HS 578T breast -39.4% | NCI/ADR-RES ovarian -73.9%
inactive: A498 renal 62.2%

O=C(CNc1nc(-c2ccccc2)cs1)Nc1cccc([N+](=O)[O-])c1
active: SK-MEL-2 melanoma -79.9% | EKVX NSCLC -97.1% | SN12C renal -77.8% | UO-31 renal -95.7% | TK-10 renal -92.2% | ACHN renal -100% | CAKI-1 renal -88.9% | A498 renal -88.1% | CCRF-CEM leukemia 0.432% | MOLT-4 leukemia 0.799% | SR leukemia 2.8% | RPMI-8226 leukemia -18% | OVCAR-5 ovarian -92.8% | OVCAR-4 ovarian -45.7% | SK-OV-3 ovarian -22% | IGROV1 ovarian -47.4% | OVCAR-3 ovarian -44.6% | HS 578T breast -19.2% | NCI/ADR-RES ovarian -61.4%

O=C(c1ccccc1)n1ccc(-c2cc3cc(Br)ccc3oc2=O)n1
active: EKVX NSCLC -1.71% | ACHN renal 8.46% | CCRF-CEM leukemia 4.71% | NCI/ADR-RES ovarian -2.98%
inactive: SK-MEL-2 melanoma 16.8% | SN12C renal 27.4% | UO-31 renal 11.7% | TK-10 renal 34.7% | CAKI-1 renal 15.2% | A498 renal 117% | MOLT-4 leukemia 14.8% | RPMI-8226 leukemia 24.6% | OVCAR-8 ovarian 22.5% | OVCAR-5 ovarian 34.6% | OVCAR-4 ovarian 26.2% | SK-OV-3 ovarian 12.5% | IGROV1 ovarian 16% | OVCAR-3 ovarian 38.8% | HS 578T breast 48.5%
